Pf growth 96h: P. falciparum growth inhibition at 96 hour, primary screen for plastid delayed-death inhibitors; P. falciparum luciferase reporter growth, 96 h; Potency, µM (doses to about 28.7 µM), most hits filed as inhibitors; hit rate 6.9% among 320,000
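96 h incubation, 37 C, 5% CO2, of luciferase-reporter P. falciparum-infected RBCs (2% hematocrit, 0.05% parasitemia final) with test compounds; endpoint luminescence.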
SARS PLpro yeast: blocks SARS-CoV papain-like protease in a yeast assay. hit rate 0.19% among 330,000. AID 485353. S. cerevisiae expressing SARS-CoV PLpro, growth rescue. Potency, µM (series often up to 32.9 µM), usual class: activators; calls by dose curve; also: nearly all actives have a fitted effect of over 55% in size
Pf growth 48h: P. falciparum growth inhibition at 48 hours (one generation) | P. falciparum luciferase growth in erythrocytes, 48 h | Potency, µM (series often up to 28.7 µM), most hits filed as inhibitors | hit rate 5.9% among 310,000 | AID 504832
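Firefly luciferase activity from engineered P. falciparum reports growth; inhibitors lower the luminescent signal. Cultures contained 2% hematocrit erythrocytes at 0.1% final parasitemia.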
AMA1-RON2 inh: inhibitors of Plasmodium falciparum AMA1-RON2 interaction. AlphaScreen AMA1-biotinylated RON2 peptide binding. Potency, µM (doses to about 58.2 µM), hits mostly inhibitors. hit rate 0.2% among 360,000. AID 720542; also: nearly all actives have a fitted effect of over 45% in size
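AMA1 (3D7) with his tag at 25 nM final met compounds first, then biotinylated RON2 peptide at 25 nM; detection used donor plus acceptor beads, 10 µg/mL apiece, read by AlphaScreen after 30 min at room temperature.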
Numbers stand for hits; . = inactive; ? = inconclusive; / = no result shown; [ ] = another dose, or the depositor's remark. Sampled rows, rich in hits. Any-hit rate of the full collection: about 9.4%. Unless noted, calls follow the shape of the dose curve; as a rule, active = well fitted curve in the direction sought with a large enough effect; inconclusive = small, poorly fitted or top-dose-only effect, or another doubt; inactive = no such curve, though single readings can be large; an effect the other way counts as inactive or inconclusive.

SMILES	Pf growth 96h	SARS PLpro yeast	Pf growth 48h	AMA1-RON2 inh
O=C(Nc1nc(-c2ccc(S(=O)(=O)N3CCCCCC3)cc2)cs1)c1ccccc1	.	.	/	.
Cc1cccc(NC(=S)/N=C(\N)Nc2nc(C)c3ccccc3n2)c1	10.4µM	?	.	.
Cc1ccc(NC(=O)Cn2nnc(C(=O)Nc3ccc(C)c(C)c3)c2N)cc1	9.3µM	.	.	.
CCOc1ccc(NC(=O)C2CCN(S(=O)(=O)c3c(C)noc3C)CC2)cc1	7.38µM	.	.	.
CCc1ccc(S(=O)(=O)NCc2csc(-c3cccnc3)n2)s1	0.738µM	.	.	.
NC(=O)c1nnsc1Sc1c(C(N)=O)nnn1-c1cccc(N)c1	.	.	?	.
CCOc1ccc(C(=O)Nc2cc(C)on2)cc1OCC	.	.	11.7µM	.
CCCOc1ccc(C(=O)NNC(=S)NC(=O)c2ccccc2)cc1	3.3µM	.	10µM	.
O=C(Nc1ccc(-c2nc3ccccc3[nH]2)cc1)c1ccc2c(c1)OCO2	5.2µM	.	9.3µM	?
O=C(CCC(=O)N(CC(=O)NC1CCCC1)Cc1ccc2c(c1)OCO2)Nc1nccs1	.	.	.	/
O=c1oc2c(CN3CCOCC3)c(O)c(Cl)cc2c2c1CCC2	.	.	1.04µM	/
O=C(CCNC(=O)c1ccc([N+](=O)[O-])cc1)Nc1ccc(F)cc1	.	.	.	.
N#Cc1ccc(NCCc2ccccn2)c([N+](=O)[O-])c1	.	.	.	.
CCC(c1nnnn1C1CCCC1)N1CCN(c2ccccc2)CC1 (centres undefined)	.	.	.	.
Cc1c(C(=O)OCC(=O)Nc2ccc(S(N)(=O)=O)cc2)oc2c1ccc1ccccc12	.	.	.	.
Cc1nc(Cl)c(C(=O)NC(=O)NCc2ccccc2)c(C)c1Cl	13µM	.	.	.
COC(=O)CCCC(=O)N1CCCC(CCC(=O)NCc2ccc(F)c(F)c2)C1 (centres undefined)	.	.	8.3µM	.
O=C1CN(S(=O)(=O)c2ccc(Cl)cc2)c2ccccc2N1	.	.	.	.
C/C(CCN1CCc2nc(-c3ccccc3)c(-c3ccccc3)cc2C1)=N\OC[C@@H](C)[C@H](OCc1ccccc1)C(C)C	9.3µM	.	?	.
Cc1ccc(C(=O)N[C@@H](C)CN2C3=NC[C@H](C)N3C[C@H]2Cc2ccc(O)cc2)cc1Br	4.1µM	.	10µM	/
Cn1nnc(NC(=S)NC(=O)c2cccc3ccccc23)n1	13.1µM	.	?	.
Cc1ccccc1NS(=O)(=O)c1ccc(NC(=O)c2nc3ncccn3n2)cc1	?	.	/	.
Cc1cc2cc3c(cc2nc1SCC(=O)O)OCCO3	?	.	.	.
CCCc1[nH]c2ccc(C#N)cc2c1CCC	.	.	.	.
COc1ccc(-c2nn(-c3ccccc3)cc2CO)cc1OC	.	.	13µM	.
SMILES	Pf growth 96h	SARS PLpro yeast	Pf growth 48h	AMA1-RON2 inh
CC1(C)CC(=O)C(C=NCCc2ccccn2)=C(O)C1	/	.	.	.
OC(CN1CCN(c2ccccc2)CC1)c1ccc2c(c1)CCN2 (centres undefined)	9.3µM	.	.	.
COc1cccc(C(O)c2nc(-c3ccc(OC)nc3)cs2)c1 (centres undefined)	/	/	/	.
COc1cc2nc(C3CCC3)n(NC(=O)COc3ccccc3)c(=O)c2cc1OC	.	.	.	.
O=C(CSc1nnc(-c2cccc(S(=O)(=O)N3CCCCC3)c2)o1)NCCC1=CCCCC1	?	.	?	.
O=C(Cn1ncc2c3ccccc3n(Cc3ccccc3F)c2c1=O)N1CCN(c2ccccn2)CC1	.	.	?	.
O=C(Nc1ccc(C(F)(F)F)cc1)C1(c2ccccc2)CC1	.	.	.	.
CCOC(=O)N1CCC(N2C(=O)c3ccccc3C2Nc2cccnc2)CC1 (centres undefined)	.	.	.	.
COc1ccc(N(CC(=O)NCCSCc2c(F)cccc2Cl)S(C)(=O)=O)cc1OC	/	.	.	.
S=c1[nH]cc(Oc2ccc(Cl)cc2Cl)c(=S)[nH]1	/	/	/	.
CCOc1ccc(C2CC(=O)c3c([nH]c(C(=O)OC)c3C)C2)cc1OC (centres undefined)	.	/	?	.
CC(=O)n1cc([C@@H]2C=C(C(=O)N3CCOCC3)O[C@H](OCCCCO)C2)c2ccccc21	.	.	?	.
Cc1cc(-c2c(C)[nH]n(-c3ccc(Cl)cc3)c2=O)n(-c2ccc(Cl)cc2)n1	1.04µM	.	?	.
O=c1c2c3nc4ccccc4nc3n(Cc3ccccc3)c2ncn1Cc1ccco1	/	.	10µM	.
O=C(Oc1ccc(OC(=O)c2ccco2)c(S(=O)(=O)c2ccc(Cl)cc2)c1)c1ccco1	10µM	.	.	.[2.32 µM]
COc1cccc(C(=O)Nc2ccc(NC(=O)C3CC3)nc2)c1	.	.	.	.
CNC(=S)N=Nc1c(O)[nH]c2ccccc12	.	.	.	.
CCN(C(=O)CN1C(=O)NC(c2ccccc2)(c2ccc(C)c(C)c2)C1=O)C1CCCCC1 (centres undefined)	3.29µM	.	6.57µM	.
CCC(=O)N(C1=C(NC(C)C)C(=O)c2ccccc2C1=O)C(C)C	0.066µM	.	0.13µM	.
Cc1ccc(NC(=O)CCN2CCC(C)CC2)cc1	13µM	.	.	.
CC(Oc1ccc(Cl)cc1Cl)C(=O)NNC(=O)c1ccncc1 (centres undefined)	.	.	.	.
Cc1ccc(-n2nc3c(=O)n(CCCC(=O)NCCc4ccccc4)nc(C)c3c2C)cc1	?	.	?	.
CCCCOc1ccc(OCCNC(=O)c2ccco2)cc1	?	.	9.28µM	.
c1ccc(Nc2nc(NCC3CCCO3)c3ccccc3n2)cc1 (centres undefined)	.	.	?	.
CNC(=O)c1cc(Cl)c(OC)c(OC)c1	?	.	.	.
SMILES	Pf growth 96h	SARS PLpro yeast	Pf growth 48h	AMA1-RON2 inh
COc1ccc(Nc2ccc(S(=O)(=O)N3CCCCC3)cc2[N+](=O)[O-])cc1OC	13.1µM	.	?	?
COC(=O)c1ccc(OC)c(CSc2nnc(-c3ccc(C(C)(C)C)cc3)o2)c1	0.66µM	.	/	.
CC(C)c1nc2c(c(=O)c3ccccc3n2C)c(=O)n1CCc1ccccc1	4.7µM	.	?	.
Cc1ccc(S(=O)(=O)CCC(=O)NCCc2ccccc2)cc1	.	.	.	.
CCOc1ccc(CCNC(=O)c2cc(C)nn2-c2ccccc2)cc1	.	.	.	.
CCn1cc(CN2CCc3c([nH]c4ccccc34)C2c2cccc(OC)c2)c(C)n1 (centres undefined)	?	.	12µM	.
Cc1cccc(S(=O)(=O)Nc2ccc(-c3cn4ccccc4n3)cc2)c1	?	.	.	.
Cc1ccc(NC(=S)NCC2CCCO2)cc1C (centres undefined)	.	.	.	.
O=C(N/N=C/c1ccco1)C1CC1	.	.	.	.
CCN1C(=O)[C@H]2[C@@H](c3ccc(C)cc3)N3C(=O)N(c4cccc(Br)c4)C(=O)[C@@]3(CC(C)C)[C@H]2C1=O	15µM	.	?	.
COCCN=C(NS(=O)(=O)c1cccs1)c1ccccc1Cl	/	.	/	.

Screens from PubChem.
